Compounds with a hit are over-represented: about 28% of the library has one in this group of screens.
CYP2C19 activ: activators of human cytochrome P450 2C19. P33261. recombinant CYP2C19, luciferin-H EGE luminescence; active compounds read high; 0 = fully inhibited enzyme, 1 = untreated enzyme. activation factor at 5 µM. 96,000 tested, under 10 active. AID 1025;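 active means activation factor of at least 2 at 5 µM in the primary screen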
DAT uptake mod: modulates human dopamine transporter uptake under cocaine | Q01959 | AID 449768 | B-score at 10 µM | 110,000 tested, 1.3% active | LLC-PK1 hDAT cells, [14C]-dopamine uptake with cocaine IC80; actives deviate in either direction;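 active means Z score or B-score, a plate-position-corrected score, falls beyond the plate's 99.7% confidence bounds, in either direction; inactive means both scores lie inside the 99.7% bounds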
CYP2C9 activ: increases human cytochrome P450 2C9 activity. activation factor at 5 µM. 96,000 tested, 1.4% active. AID 1024. P11712. recombinant CYP2C9, luciferin-H conversion, luminescence; active compounds read high; factor 1 = untreated enzyme, 0 = blocked;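 active means activation factor of 2 or more for CYP2C9 at a 5 µM dose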
Target sequence (P11712 whole entry, looked up): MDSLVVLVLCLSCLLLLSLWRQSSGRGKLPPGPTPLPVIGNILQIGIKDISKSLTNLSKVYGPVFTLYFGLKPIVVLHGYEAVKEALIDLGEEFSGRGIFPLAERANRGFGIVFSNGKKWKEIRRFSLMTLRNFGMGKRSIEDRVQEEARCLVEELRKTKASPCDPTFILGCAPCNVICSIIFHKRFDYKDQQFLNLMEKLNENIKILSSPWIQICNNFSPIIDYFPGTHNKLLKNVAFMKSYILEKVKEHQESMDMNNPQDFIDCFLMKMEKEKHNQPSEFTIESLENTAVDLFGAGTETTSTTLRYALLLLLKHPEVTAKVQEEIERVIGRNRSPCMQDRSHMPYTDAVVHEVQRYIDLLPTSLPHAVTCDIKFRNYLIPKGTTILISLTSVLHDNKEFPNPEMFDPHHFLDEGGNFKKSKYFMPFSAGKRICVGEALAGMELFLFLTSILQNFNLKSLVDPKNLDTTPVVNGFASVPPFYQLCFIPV
CYP2C9 inh: human CYP2C9 inhibition | CYP2C9 Supersomes, luciferin-H conversion, luminescence | 96,000 tested, 20% active | inhibition, % at 5 µM | AID 777;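 active means blocking of liver enzyme CYP2C9 beyond about 50% at 5 µM, limit read from the data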
CYP2C19 inh: blocks human cytochrome P450 2C19 | P33261 | CYP2C19 Supersomes, luciferin-H EGE luminescence, 30 min | inhibition, % at 5 µM | 96,000 tested, 21% active | AID 778;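 active means CYP2C19 inhibition above a set limit at 5 µM in the primary screen, cut at about 50% in these data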
D1 allo mod: allosteric modulators of human D1 dopamine receptor; P21728; HEK293 D1, CRE-luciferase, dopamine EC30 potentiation; actives deviate in either direction; B-score at 10 µM; 58,000 tested, 5.9% active; AID 641;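 active means luminescence count or its row- and column-corrected plate score outside the 99.7% band of the plate's sample wells, on either side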
Each line names hits and unclear results; the compound was inactive in the other large screens.

CCO[C@@H]1OC(C(=O)NC2CC2)=C[C@H](c2coc3ccccc3c2=O)[C@H]1CCCO	none (no result: CYP2C19 activ, CYP2C9 activ, CYP2C9 inh, CYP2C19 inh, D1 allo mod)
Cc1ccccc1N(C)S(=O)(=O)c1ccc2[nH]cc(C(=O)NCC3CCCO3)c(=O)c2c1 (stereo not drawn)	CYP2C9 inh 91.4, CYP2C19 inh 52.9
Cn1nc(C(F)(F)F)c(/C=N/OC(=O)c2ccccc2)c1SCc1ccccc1Cl	none (no result: D1 allo mod)
O=S1(=O)N=C(Oc2cccc3ccccc23)c2ccccc21	none (no result: CYP2C19 activ, CYP2C9 activ, CYP2C9 inh, CYP2C19 inh, D1 allo mod)
Cc1cccc(-c2cc(C(=O)Nc3sc(C)c(C)c3C(N)=O)c3ccccc3n2)c1	CYP2C9 inh 69 (no result: DAT uptake mod, D1 allo mod)
CN(C)C=NCCn1c(N2CCOCC2)nc2c1c(=O)n(C)c(=O)n2C	D1 allo mod -3.78
COc1ccc2nc(C)c(C(=O)OCCN(C)C)cc2c1	none (no result: DAT uptake mod)
O=C(N/N=C1\CCCc2ccccc21)C(O)c1ccccc1 (stereo not drawn)	none (no result: D1 allo mod)
C=CCNc1nc(NCc2ccccc2)c(C#N)c2c1CN(C)CC2	none (no result: D1 allo mod)
N#Cc1nc(-c2ccco2)oc1N1CCN(c2cccc(Cl)c2)CC1	CYP2C9 inh 69, CYP2C19 inh 76
O=C(Nc1cccc(-c2cn3ccsc3n2)c1)c1ccccc1	CYP2C9 inh 85.0, CYP2C19 inh 58.7
COCCCn1cc(C(=O)c2cc(OC)ccc2OCC(=O)Nc2cc(C)on2)cc(C#N)c1=O	CYP2C9 inh 57, CYP2C19 inh 50 (no result: D1 allo mod)
O=C(NCc1ccc(OC(F)(F)F)cc1)C12CN(Cc3ccccc3)CC1C(c1cccc([N+](=O)[O-])c1)=NO2 (stereo not drawn)	CYP2C9 inh 57, CYP2C19 inh 76 (no result: D1 allo mod)
CCN(CC)S(=O)(=O)c1cccc(-c2nnc(SCc3ncc(-c4ccccc4)o3)n2C)c1	CYP2C9 inh 51
C/C(N)=C(/C#N)C(=O)CSc1nnnn1-c1ccc(C)cc1	CYP2C19 inh 52
Cc1ccc(N2CC(C(=O)Nc3nnc(C(C)C)s3)CC2=O)cc1 (stereo not drawn)	CYP2C9 inh 58
CCc1ccc2c(c1)cc(CN(C(=S)Nc1ccccc1)C1CC1)c1nnnn12	none (no result: D1 allo mod)
Cc1cc(C)n(-c2nc(SCCN(C)C)c3c4c(sc3n2)CCCC4)n1	DAT uptake mod 3 (no result: D1 allo mod)
N=C1C(c2nc3ccccc3[nH]2)=C(O)CN1c1ccccc1	none
COc1ccc(OCC(=O)Nc2ncc3c(n2)CC(C)(C)CC3=O)cc1	none (no result: D1 allo mod)
CCOC(=O)Cc1csc(NC(=O)CSc2nnnn2-c2ccc(C)c(C)c2)n1	none (no result: CYP2C19 activ, CYP2C9 activ, CYP2C9 inh, CYP2C19 inh, D1 allo mod)
c1coc(CN2CCN(C(c3cccs3)c3nnnn3C3CCCC3)CC2)c1 (stereo not drawn)	none (no result: D1 allo mod)
CCCc1c(O)nc(SCCN(CC)CC)n(C(=O)c2ccccc2)c1=O	none
O=C(COc1ccc(CO)cc1Cl)Nc1ccc(F)cc1	CYP2C19 inh 58.5 (no result: D1 allo mod)
CCN(CC)c1ccc(CNc2ccc(Br)cn2)cc1	CYP2C9 inh 63, CYP2C19 inh 80
CCN(CC)C(=O)Cn1nnc(-c2ccc(C)o2)n1	none
Cc1c(-c2cccs2)[n+](=O)c2c(n1[O-])CCCCC2	CYP2C19 inh 59.3
NC1CCN(c2cccc(Cl)n2)CC1	none (no result: CYP2C19 activ, CYP2C9 activ, CYP2C9 inh, CYP2C19 inh, D1 allo mod)
CCCCOc1ccc(C2(C)CC(=O)NC2=O)cc1 (stereo not drawn)	CYP2C19 inh 50.6
O=C1C=C(NCCN2CCOCC2)CC(c2ccccc2)C1 (stereo not drawn)	none (no result: D1 allo mod)
Cn1nc(OC(=O)Nc2ccc(Cl)cc2)cc1C(F)(F)F	DAT uptake mod -2.91 (no result: D1 allo mod)
CCOc1cc(/C=N/NS(=O)(=O)c2ccccc2)ccc1OS(=O)(=O)c1ccc(C)cc1	CYP2C9 inh 100, CYP2C19 inh 99 (no result: D1 allo mod)
CCn1c(SCC(=O)Nc2ccc(S(=O)(=O)Nc3ccccn3)cc2)nnc1-c1ccncc1	CYP2C9 inh 95, CYP2C19 inh 60
CSc1ccc(CNc2ccc(C)cc2)cc1	CYP2C19 inh 86.6 (no result: D1 allo mod)
N#CCCN(C(=O)Nc1ccccc1)c1ccccc1	CYP2C19 inh 60
O=C(CSc1nnc(-c2ccccc2)o1)OCc1ccccc1	none
N#Cc1nc(-c2ccccc2F)oc1NCCc1ccccc1	none (no result: D1 allo mod)
Cc1ccc2oc3nc(C)c(C(=O)Nc4cccc(C(F)(F)F)c4)cc3c(=O)c2c1	CYP2C9 inh 88.4 (no result: D1 allo mod)
CCCc1ccc(OCCNC(=O)CC)cc1	CYP2C19 inh 56
Cc1ccccc1S(=O)(=O)Nc1nc2ccccc2nc1NCCO	CYP2C9 inh 100 (no result: D1 allo mod)
CC(C)c1nnc(NC(=O)c2sc3ccccc3c2Cl)s1	none (no result: D1 allo mod)
CCC(C)Nc1nc(SC(C(C)=O)C(C)=O)nc(N(C)C)n1 (stereo not drawn)	CYP2C9 inh 61.5, CYP2C19 inh 51.8
O=C(Cn1cccc1)N1CCN(c2ccc(F)cc2)CC1	CYP2C19 inh 73
O=S(=O)(Nc1nc(CN2CCOCC2)nc2sc3c(c12)CCCC3)c1cc(F)ccc1F	CYP2C9 inh 63
Cc1cccc(C)c1NC(=O)c1cc2c(=O)c3ccccc3oc2nc1C(F)(F)F	none (no result: D1 allo mod)
COc1ccc(Cl)cc1N1C(=O)/C(=C\c2sccc2C)N=C1SCC(=O)NC1CC1	CYP2C9 inh 96.6, CYP2C19 inh 96.7 (no result: D1 allo mod)
O=C(CCSc1nc2cc(Cl)ccc2o1)N1CCOCC1	none
Cc1ccc(C(=O)Nc2ncnc3sc4c(c23)CCCCC4)cc1	none (no result: D1 allo mod)
O=C(Cn1nnc(-c2cccc(C(F)(F)F)c2)n1)N1CCCCCC1	CYP2C9 activ 4.2, CYP2C19 inh 57 (no result: DAT uptake mod, D1 allo mod)
CCOC(=O)N1CCN(c2nnnn2-c2ccccc2)CC1	CYP2C19 inh 91
Cc1nc(Nc2ccc(S(N)(=O)=O)cc2)oc1C	none
COC(=O)c1ccc(=O)c2nc3/c(=C/O)c(O)cc(=O)c3[nH]c12	none (no result: CYP2C19 activ, CYP2C9 activ, CYP2C9 inh, CYP2C19 inh, D1 allo mod)
O=C(Nc1ccc2c(c1)OCCO2)C1c2ccccc2C(=O)N2CCc3ccccc3C12 (stereo not drawn)	none (no result: D1 allo mod)
Cc1ccc(C2CC(=O)NC(SCc3ccccc3)=C2C#N)cc1 (stereo not drawn)	none (no result: CYP2C19 activ, CYP2C9 activ, CYP2C9 inh, CYP2C19 inh, D1 allo mod)
CC(=O)Nc1cccc(NC(=O)CSc2nnc(Cc3cccn3C)n2-c2ccc(C)cc2)c1	none
Cc1csc(SCC(=O)Nc2cc(C(C)(C)C)nn2-c2ccccc2)n1	CYP2C9 inh 79.8, CYP2C19 inh 70.8 (no result: D1 allo mod)
COCCn1nnnc1CN(CCc1ccc(OC)c(OC)c1)Cc1cc2ccc(C)cc2[nH]c1=O	CYP2C9 inh 61, CYP2C19 inh 59 (no result: D1 allo mod)
N#Cc1ccccc1NC(=O)CC1CCCCC1	CYP2C19 inh 58 (no result: D1 allo mod)

Bioassay records from PubChem.
